# Laboratory results from PubChem BioAssay (NCATS).
# Results filed as inconclusive are left out. Entries that show only a call come without a potency. Active and inactive are the calls of the source. The call rests on the fitted dose curve; in most records, active means well fitted curve in the direction sought with a large enough effect; inconclusive means small, poorly fitted or top-dose-only effect, or another doubt; inactive means no such curve, though single readings can be large; an effect the other way counts as inactive or inconclusive.
# What was measured:
# [1] = COV-362 Cancer Cell Toxicity qHTS against the NCATS CANVASS Library (AID 1347352); details: COV-362 viability, CellTiter-Glo luminescence, 72 h; further: potency means the concentration at half of the fitted maximal effect
# In short: (§1)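 Cells were seeded at 1000 per well and allowed to settle 4 hours at 37 degrees C before pin transfer of compounds as an 11-point series. Viability was read by CellTiter-Glo luminescence after 72 hours' exposure.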
# [2] = A2780 Cisplatin Sensitive Ovarian Cancer Cell Toxicity qHTS against the NCATS CANVASS Library (AID 1347353); details: A2780 ovarian cancer viability, ATPLite luminescence, 72 h; further: potency means the concentration at half of the fitted maximal effect; nearly all actives have a fitted effect of over 60% in size
# In short: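 A2780 cisplatin-sensitive cells (750 per well) were seeded, left 4 h at 37 °C, then pin-dosed in an 11-point series. After 72 h at 37 °C/5% CO2, viability was measured as ATPLite luminescence.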
# [3] = HEK-293 Cancer Cell Toxicity qHTS against the NCATS CANVASS Library (AID 1347355); details: HEK-293 viability, CellTiter-Glo luminescence, 72 h; further: potency means the concentration at half of the fitted maximal effect; nearly all actives have a fitted effect of over 65% in size
# In short: as §1
# [4] = HPAF-II 24hr Apoptosis Induction qHTS against the NCATS CANVASS Library (AID 1347356); details: HPAF-II caspase-3/7 Caspase-Glo luminescence; series mostly up to 46.1 µM
# In short: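 HPAF-II cells (500/well) in DMEM + 10% FBS were treated with an 11-point compound series for 24 hours at 37 degrees C. Caspase-3/7 activity was then read by Caspase-Glo DEVD luminescence after 15 min.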
# [5] = HEK293 18hr Apoptosis Induction qHTS against the NCATS CANVASS Library (AID 1347357); details: HEK293 caspase-3/7 Caspase-Glo luminescence; series mostly up to 46.1 µM
# In short: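 HEK293 cells (500 per well, DMEM with 10% FBS) were treated with natural products, incubated 18 hours at 37 degrees C, then caspase-3/7 activity was read by Caspase-Glo luminescence after 15 min at room temperature.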
# [6] = HPAF-II 12hr Apoptosis Induction qHTS against the NCATS CANVASS Library (AID 1347358); details: HPAF-II caspase-3/7 Caspase-Glo luminescence; series mostly up to 46.1 µM
# Source text: Natural products and their derivatives continue to be wellsprings of nascent therapeutic potential. However, many laboratories have limited resources for biological evaluation, leaving their previously isolated or synthesized compounds largely or completely untested. To address this issue, the Canvass library of natural products was assembled (https://tripod.nih.gov/canvass), in collaboration with academic and industry researchers, for quantitative high-throughput screening (qHTS) across a diverse set of cell-based and biochemical assays. The pure (>85% purity by liquid chromatography/mass spectrometry [LC/MS]) Canvass library of 346 natural products were submitted by 45 academic laboratories and companies around the world. […] The library was formatted into 1536-well plates and evaluated in 50 qHTS (in an 11-pnt concentration series) bioassays with broad scope of disease-relevant mechanisms. The resulting data set from 50 different assays was then systematically analyzed to identify overall trends and specific natural products with interesting biological activities. […] The luminescence is proportional to the amount of caspase activity in the assay reaction. […]
# Cancer Cell Apoptosis Assay 1. […] Luminescence signal was acquired via the ViewLux plate reader (PerkinElmer) using a clear filter, 20 second exposure and 2x binning settings.
# [7] = HEK293 24hr Apoptosis Induction qHTS against the NCATS CANVASS Library (AID 1347359); details: HEK293 caspase-3/7 activation, Caspase-Glo luminescence; series mostly up to 46.1 µM
# In short: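 HEK293 cells, 500 per well, exposed to an 11-point compound series for 24 hours at 37 degrees C. Caspase 3/7 activity read by Caspase-Glo luminescence (DEVD substrate) after 15 min at room temperature.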
# [8] = HPAF-II 18hr Apoptosis Induction qHTS against the NCATS CANVASS Library (AID 1347360); details: HPAF-II caspase-3/7 luminescence; series mostly up to 46.1 µM
# In short: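 HPAF-II cells (500/well, DMEM + 10% FBS) were exposed to compounds for 18 hours at 37 degrees C. Caspase-3/7 activity was then read by Caspase-Glo 3/7 luminescence after 15 min at room temperature.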
# [9] = HEK293 12hr Apoptosis Induction qHTS against the NCATS CANVASS Library (AID 1347361); details: HEK293 caspase-3/7 Caspase-Glo luminescence; series mostly up to 46.1 µM
# In short: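 Read-out: Caspase-Glo 3/7 luminescence (DEVD substrate), 15 min RT. Preceded by 12 h compound exposure of HEK293, 500 cells/well, 11-pt qHTS titration; doxorubicin titration as control.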
# [10] = test system: NAD(P)H diaphorase (Clostridium kluyveri); assay: Diaphorse counterscreen qHTS: Assay Interference Panel against the NCATS CANVASS Library (AID 1347362); details: Diaphorase enzyme, resazurin to resorufin fluorescence; series mostly up to 57.5 µM
# In short: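 Clostridium kluyveri diaphorase in PBS + 0.01% Tween-20 preincubated 15 min with compounds. Resazurin and NADH then added for 5 min at room temperature in the dark; resorufin fluorescence read (ex 525, em 598).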
smiles,measurement,setting,value
C=C1C(=O)O[C@H]2[C@H]1CC/C(C)=C/CC[C@@]1(C)O[C@@H]21,Potency,[1],18.8 µM (active)
same,Potency,[2],2.96 µM (active)
same,Potency,[3],7.43 µM (active)
same,outcome,[4],inactive
same,outcome,[5],inactive
same,outcome,[6],inactive
same,outcome,[7],inactive
same,outcome,[8],inactive
same,outcome,[9],inactive
same,outcome,[10],inactive
